Assay results published in PubChem BioAssay (NCATS).
Results filed as inconclusive are left out. Where a call stands in place of a potency, no number is given. Active and inactive are the calls of the source. Unless noted, calls follow the shape of the full dose curve.

Columns and labels:
[1] = Primary qHTS for Huh7 cytotoxicity: counterscreen for inhibitors of MERS-S pseudotyped particle cell entry (AID 1479147); details: outcome: dose series up to 57.1 µM unless noted
[2] = Primary qHTS for inhibitors of MERS-S pseudo-typed particle cell entry (AID 1479149); details: outcome: dose series up to 57.1 µM unless noted; also: potency is read from the fitted curve at half-maximal effect; nearly all actives have a fitted effect of over 60% in size
[3] = Primary qHTS for Vero E6 cytotoxicity: counterscreen for inhibitors of SARS-S pseudo-typed particle cell entry (AID 1479150); details: outcome: dose series up to 57.1 µM unless noted
[4] = Cytotoxicity counterscreen for inhibitors of SARS-CoV-2 cell entry (AID 1645845); details: outcome: dose series up to 57.1 µM unless noted; also: nearly all actives have a fitted effect of over 50% in size
Summary of the method: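 48 h compound treatment (after 1 h preincubation), HEK293-ACE2 cells, 37 C/5% CO2; ATP luminescence endpoint; normalized to cell wells and media blanks.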

[5] = target: Glutathione peroxidase 1 (Homo sapiens) (UniProt P07203); assay: Primary qHTS Assay for Inhibitors of Recombinant Selenoprotein Glutathione Peroxidase 1 (GPX1) (AID 1845191; active = well fitted inhibition curve with a large enough effect; also: nearly all actives have a fitted effect of over 65% in size)
Summary of the method: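 10 nM GPX1 + cpd, 30 min RT; start w/ 1 mM GSH, 0.5 mM cumene hydroperoxide, 0.5 mM NADPH, 100 nM GR, 0.01% BSA; buffer 50 mM Tris-HCl pH 7.5, 2 mM EDTA, 150 mM NaCl; Fl 340/450, 0 & 15 min.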

[6] = target: Phospholipid hydroperoxide glutathione peroxidase GPX4 (Homo sapiens) (UniProt P36969); assay: Primary qHTS Assay for Inhibitors of Recombinant Selenoprotein Glutathione Peroxidase 4 (GPX4) (AID 1845192; active = well fitted inhibition curve with a large enough effect; also: nearly all actives have a fitted effect of over 65% in size)
Summary of the method: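 NADPH consumption, followed by fluorescence at 340/450 nm between 0 and 15 min, reports GPX4 activity via coupled glutathione reductase (100 nM). Enzyme 200 nM was pre-exposed to compound 30 min; 0.5 mM cumene hydroperoxide and 1 mM GSH served as substrates.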

[7] = Primary qHTS to identify inhibitors of SARS-CoV-2 cell entry (AID 1645846); details: SARS-CoV-2 pseudovirus cell entry assay, luminescence; activity change, negative = inhibition: at 57.1 µM (top of the series) unless noted; also: nearly all actives have a fitted effect of over 45% in size; also: potency is read from the fitted curve at half-maximal effect
Summary of the method: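 Luminescence readout (Bright-Glo luciferase) 48 h after pseudoparticle addition. HEK293-ACE2 cells, 1500/well; compound pre-incubation 1 h; Normalized to spike PP and bald PP.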

[8] = Confirmatory qHTS for VERO E6 Cytotoxicity Assay: Counterscreen for SARS-CoV-2 CPE Assay (AID 1508605); also: nearly all actives have a fitted effect of over 60% in size
[9] = Confirmatory qHTS to identify inhibitors of SARS-CoV-2 cell entry (AID 1645844); also: potency is read from the fitted curve at half-maximal effect; nearly all actives have a fitted effect of over 45% in size
Summary of the method: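 Luminescence from a luciferase reporter, read 48 hr after pseudotyped-particle addition, gives entry signal, normalised to spike-bearing PP wells and bald PP lacking fusion protein wells. Cells are Expi293F stably expressing human ACE2, compound-pretreated 1 hr.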

[10] = VSVG counterscreen qHTS to identify inhibitors of SARS-CoV-2 cell entry (AID 1645847); also: nearly all actives have a fitted effect of over 65% in size; also: potency is read from the fitted curve at half-maximal effect
Summary of the method: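 HEK293-ACE2 cells (Expi293F stably expressing human ACE2) were pretreated with compound for 1 h at 37 °C, then infected with MLV-based VSV-G pseudotyped particles for 48 h. Luciferase luminescence was normalized to VSV-G PP and bald PP wells.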

Phospholipid hydroperoxide glutathione peroxidase GPX4 (Homo sapiens), sequence (P36969 whole entry, looked up): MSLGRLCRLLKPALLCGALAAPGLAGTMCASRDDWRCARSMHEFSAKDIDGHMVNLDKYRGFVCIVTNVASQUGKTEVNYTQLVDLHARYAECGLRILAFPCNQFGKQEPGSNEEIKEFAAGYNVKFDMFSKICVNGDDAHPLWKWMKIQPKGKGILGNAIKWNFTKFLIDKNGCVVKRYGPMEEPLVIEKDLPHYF
Glutathione peroxidase 1 (Homo sapiens), sequence (P07203 whole entry, looked up): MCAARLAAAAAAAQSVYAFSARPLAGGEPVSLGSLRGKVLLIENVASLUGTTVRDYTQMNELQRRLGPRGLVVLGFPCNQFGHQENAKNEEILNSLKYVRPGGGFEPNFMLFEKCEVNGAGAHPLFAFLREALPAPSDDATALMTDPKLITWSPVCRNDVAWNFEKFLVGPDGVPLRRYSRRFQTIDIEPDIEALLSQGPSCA

SMILES: Cc1nn(C)c2c1C(c1ccccc1F)=NCC(=O)N2C
- Potency [1]: inactive
- Potency [2]: 22.4 µM (active)
- Potency [3]: inactive
- Potency [4]: inactive
- Potency [5]: inactive
- Potency [6]: inactive

SMILES: CC(C)(C)NCC(O)COc1ccccc1C1CCCC1 (stereo not drawn)
- Potency [1]: inactive
- Potency [3]: inactive
- Potency [4]: inactive
- Potency [7]: 10 µM (active)

SMILES: CC(C)[C@H]1C(=O)N[C@@H](CCCN=C(N)N)C(=O)NCC(=O)N[C@@H](CC(=O)O)C(=O)N[C@H](Cc2ccccc2)C(=O)N1C
- Potency [1]: inactive
- Potency [3]: inactive
- Potency [4]: inactive
- activity change, negative = inhibition [7]: -11.5% [at 27.1 µM]

SMILES: CC[C@@H]1/C=C(\C)C[C@H](C)C[C@H](OC)[C@H]2O[C@@](O)(C(=O)C(=O)N3CCCC[C@H]3C(=O)O[C@H](/C(C)=C/[C@@H]3CC[C@H](Cl)[C@H](OC)C3)[C@H](C)[C@@H](O)CC1=O)[C@H](C)C[C@@H]2OC
- Potency [1]: inactive
- Potency [3]: inactive
- Potency [4]: inactive

SMILES: CCOC(=O)N[C@@H]1CC[C@@H]2[C@@H](C1)C[C@H]1C(=O)O[C@H](C)C1[C@H]2/C=C/c1ccc(-c2cccc(F)c2)cn1 (stereo partly drawn)
- Potency [1]: inactive
- Potency [3]: inactive
- Potency [8]: inactive
- Potency [4]: inactive

SMILES: CNS(=O)(=O)CC1CCC(N(C)c2ncnc3[nH]ccc23)CC1 (stereo not drawn)
- Potency [1]: inactive
- Potency [3]: inactive
- Potency [4]: inactive
- Potency [7]: inactive

SMILES: CC(CN1c2ccccc2Sc2cccnc21)N(C)C (stereo not drawn)
- Potency [1]: inactive
- Potency [3]: inactive
- Potency [9]: 24.1 µM (active)
- Potency [4]: inactive
- Potency [10]: 24.1 µM (active)

SMILES: Cc1cc(-n2c(=O)[nH]c(=O)n(C)c2=O)ccc1Oc1ccc(SC(F)(F)F)cc1
- Potency [1]: inactive
- Potency [3]: inactive
- Potency [4]: inactive

SMILES: CCN1CCN(Cc2ccc(Nc3ncc(F)c(-c4cc(F)c5nc(C)n(C(C)C)c5c4)n3)nc2)CC1
- Potency [1]: inactive
- Potency [3]: inactive
- Potency [4]: inactive
- Potency [7]: 10 µM (active)
- Potency [10]: 6.81 µM (active)

SMILES: CCOC(=O)Oc1c(OC)cc(C(=O)O[C@@H]2C[C@@H]3CN4CCc5c([nH]c6cc(OC)ccc56)[C@H]4C[C@@H]3[C@H](C(=O)OC)[C@H]2OC)cc1OC
- Potency [1]: inactive
- Potency [3]: inactive
- Potency [4]: inactive
- Potency [7]: 22.4 µM (active)

SMILES: CCCN1C[C@H](C)[C@@H](O)[C@](C)(O)[C@@H](CC)OC(=O)[C@H](C)[C@@H](O[C@H]2C[C@@](C)(OC)[C@@H](O)[C@H](C)O2)C(C)[C@@H](O[C@@H]2O[C@H](C)C[C@H](N(C)C)[C@H]2O)[C@](C)(O)C[C@H]1C (stereo partly drawn)
- Potency [1]: inactive
- Potency [3]: inactive
- Potency [9]: 21.5 µM (active)
- Potency [4]: inactive
- Potency [7]: 11.2 µM (active)
- Potency [10]: inactive

SMILES: Cc1cnc(C(=O)N[C@H]2CCCCC/C=C\[C@H]3C[C@@]3(C(=O)NS(=O)(=O)C3CC3)NC(=O)[C@@H]3C[C@@H](Oc4nc5ccccc5c5ccccc45)CN3C2=O)cn1
- Potency [1]: inactive
- Potency [3]: inactive
- Potency [4]: inactive

SMILES: OC[C@H]1NC[C@H](O)[C@@H](O)[C@@H]1O
- Potency [1]: inactive
- Potency [3]: inactive
- Potency [4]: inactive

SMILES: CC(C)C[C@H]1C(=O)O[C@H](Cc2ccc(N3CCOCC3)cc2)C(=O)N(C)[C@@H](CC(C)C)C(=O)O[C@H](C)C(=O)N(C)[C@@H](CC(C)C)C(=O)O[C@H](Cc2ccc(N3CCOCC3)cc2)C(=O)N(C)[C@@H](CC(C)C)C(=O)O[C@H](C)C(=O)N1C
- Potency [1]: inactive
- Potency [3]: inactive
- Potency [8]: inactive
- Potency [4]: inactive

SMILES: C=CC[C@@H]1/C=C(\C)C[C@H](C)C[C@H](OC)[C@H]2O[C@@](O)(C(=O)C(=O)N3CCCC[C@H]3C(=O)O[C@H](/C(C)=C/[C@@H]3CC[C@@H](O)[C@H](OC)C3)[C@H](C)[C@@H](O)CC1=O)[C@H](C)C[C@@H]2OC
- Potency [1]: inactive
- Potency [3]: inactive
- Potency [4]: inactive
- Potency [7]: inactive

SMILES: CC(=O)c1ccc2c(c1)N(CCCN1CCN(CCO)CC1)c1ccccc1S2
- Potency [1]: inactive
- Potency [3]: inactive
- Potency [4]: inactive
- activity change, negative = inhibition [7]: -25.7%

SMILES: C=Cc1c(C)c2cc3nc(cc4[nH]c(cc5nc(cc1[nH]2)C(C)=C5CCC(=O)O)c(CCC(=O)OC)c4C)[C@@]1(C)C3=CC=C(C(=O)OC)[C@@H]1C(=O)OC
- Potency [1]: inactive
- Potency [3]: inactive
- Potency [4]: inactive

SMILES: O=C(CCCN1CCC(C(=O)c2ccc(F)cc2)CC1)c1ccc(F)cc1
- Potency [1]: inactive
- Potency [3]: inactive
- Potency [4]: inactive

SMILES: OC(CCN1CCCCC1)(c1ccccc1)C1CCCC1 (stereo not drawn)
- Potency [1]: inactive
- Potency [3]: inactive
- Potency [4]: inactive

SMILES: CCCCCCCCCC(=O)OCCN1CCN(CC/C=C2\c3ccccc3Sc3ccc(C(F)(F)F)cc32)CC1
- Potency [1]: inactive
- Potency [3]: inactive
- Potency [4]: inactive
